Results: PubChem BioAssay (Tox21)
Records with an inconclusive call do not appear. Entries that show only a call come without a potency. Calls of active or inactive are those of the source. Calls come from the whole dose curve.

These compounds were tested against Beta-2 adrenergic receptor (Homo sapiens) (UniProt P07550) (assay: Adrenergic beta2 receptor (ADRB2) small molecule antagonists, cell-based qHTS assay (AID 1963592; note: nearly all actives have a fitted effect of over 50% in size)). Conditions: CHO-ADRB2 cells, isoproterenol-stimulated cAMP HTRF ratio, 0.5 h; series mostly up to 92.4 µM; activity change, negative = inhibition: at the top concentration.
Description: U.S. Tox21 Program National Center for Advancing Translational Sciences [NCATS] Division of Preclinical Innovation [DPI] U.S. Environmental Protection Agency [EPA] National Institutes of Environmental Health Sciences [NIEHS] National Toxicology Program [NTP] U.S. Food and Drug Administration [FDA] Tox21 Assay Overview: Beta adrenergic receptors (Beta-ARs) belong to the G-protein coupled receptor (GPCR) superfamily, includes three subtypes - beta1, beta2, and beta3. Beta1-AR is the predominant receptor subtype expressed in the heart, and beta2-AR is expressed in the kidney, lung, blood vessel and in the heart, and beta3 is found in the adipocytes. Beta1 and 2 ARs couple to Gs protein and elevate cyclic adenosine mono phosphate (cAMP), which activates protein kinase A and leads to the downstream signaling responsible for the physiological actions. Beta-AR agonists or antagonists are the most prescribed therapeutic agents for heart failure and asthma, and these were one of the first target receptors for the rational drug design. Tox21 10K compound library was screened using the cAMP-Gs dynamic assay (Cisbio Bioassays, Shelton, CT) to identify agonists/antagonists of the Gs-coupled human adrenergic, beta2 receptor (ADRB2) in the CHO-ADRB2 cell line (Codex BioSolutions, Inc. Gaithersburg, MD), which stably over-expresses ADRB2. The principle of cAMP-Gs dynamic assay is based on HTRF technology, which facilitates the fluorescence resonance energy transfer (FRET) between donor Europium cryptate and acceptor d2-labeled cAMP. The cAMP generated within cells competes with the red acceptor, d2-labled cAMP, for binding to the monoclonal anti-cAMP-cryptate (Europium donor). An increase in intracellular cAMP leads to the disruption of FRET signal, and the signal is inversely proportional to the cAMP concentration. Propranolol HCl (Sigma-Aldrich, St. Louis, MO) was used as a positive control in the screening.
Tox21 Assay Protocol Summary: CHO-ADRB2 cells were dispensed at 1,000/well in 4uL assay medium into white/solid 1536-well plates (Greiner Bio-One North America Inc., Monroe, NC) using a Multidrop Combi dispenser (ThermoFisher Scientific, Waltham, MA). The assay plates were incubated at 37C and 5% CO2 for an overnight (18-20hr). Then positive control and test compounds dissolved in DMSO were transferred to the assay plates at 23nL using a Pintool station (Wako, San Diego, CA). Following the compound and positive control transfer, 1uL agonist-stimulation mix containing 1nM Isoproterenol HCl, 100uM IBMX and 25uM Ro-20-1724 was added to each well of the assay plates using BioRAPTR Flying Reagent Dispenser (FRD, Beckman Coulter, Brea, CA). The assay plates were incubated at room temperature for 0.5hr. Then 2.5ul each d2-labled cAMP and anti-cAMP-cryptate solutions were added separately to each well of the assay plates using an FRD and the assay plates were incubated at room temperature for 1hr. The fluorescence signal was measured at two different wavelengths (665nm and 615nm) using an Envision plate reader (Perkin Elmer, Shelton, CT). Data were expressed as the ratio of 665 nm/615 nm.

Beta-2 adrenergic receptor (Homo sapiens), sequence (P07550 whole entry, looked up): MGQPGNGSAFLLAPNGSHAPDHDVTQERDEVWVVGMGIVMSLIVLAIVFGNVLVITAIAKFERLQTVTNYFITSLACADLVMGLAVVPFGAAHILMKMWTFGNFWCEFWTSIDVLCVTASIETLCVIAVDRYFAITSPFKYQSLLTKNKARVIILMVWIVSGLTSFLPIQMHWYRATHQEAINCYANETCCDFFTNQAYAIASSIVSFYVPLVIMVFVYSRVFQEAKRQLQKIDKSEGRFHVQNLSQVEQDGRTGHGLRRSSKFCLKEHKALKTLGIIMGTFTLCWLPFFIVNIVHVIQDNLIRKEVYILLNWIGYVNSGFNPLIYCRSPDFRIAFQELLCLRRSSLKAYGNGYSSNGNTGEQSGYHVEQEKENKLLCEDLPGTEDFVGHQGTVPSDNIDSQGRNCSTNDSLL

Row | Compound | Potency | activity change, negative = inhibition
1 | [O]=[Cr](=[O])([OH])[O][Cr](=[O])(=[O])[OH] | inactive | –
2 | C=CC#N | inactive | –
3 | Sc1ccccc1 | inactive | –
4 | COP(N)(=O)SC (stereo not given) | inactive | –
5 | CN(C)C(=S)SSC(=S)N(C)C | inactive | –
6 | CCCCCCCCOC(=O)c1ccc(C(=O)OCCCCCCCC)c(C(=O)OCCCCCCCC)c1 | – | 11.4% (inactive)
7 | C[C@]1(O)CC[C@H]2[C@@H]3CCC4=CC(=O)CC[C@]4(C)[C@@]3(F)[C@@H](O)C[C@@]21C | – | -16.7% (inactive)
8 | C(=NC1CCCCC1)=NC1CCCCC1 | inactive | –
9 | C=CC1CC=CCC1 (stereo not given) | – | 6.49% (inactive)
10 | CCC(Br)(CC)C(=O)NC(N)=O | – | -0.742% (inactive)
11 | COC(=O)c1ccccc1CS(=O)(=O)NC(=O)Nc1nc(OC)cc(OC)n1 | – | 1.25% (inactive)
12 | Nc1ccccc1Cl | – | 2.46% (inactive)
13 | Cc1ncc(CNC(=O)N(CCCl)N=O)c(N)n1 | – | -7.8% [at 42.5 µM] (inactive)
14 | Cc1cc(Cl)ccc1N | inactive | –
15 | CO[C@@H]1[C@H](OC(=O)NC(=O)CCl)CC[C@]2(CO2)[C@H]1[C@@]1(C)O[C@@H]1CC=C(C)C | – | -3.1% [at 19 µM] (inactive)
16 | CCOP(=S)(OCC)Oc1nc(Cl)c(Cl)cc1Cl | – | 18.6% (inactive)
17 | c1ccc(OP(Oc2ccccc2)Oc2ccccc2)cc1 | – | 1.13% (inactive)
18 | c1ccc(-c2cccc(-c3ccccc3)c2)cc1 | inactive | –
19 | CCC(C)(C)c1ccc(O)cc1 | inactive | –
20 | CCCCOC(=O)c1ccccc1C(=O)O | – | 16.3% (inactive)

Row | Compound | Potency | activity change, negative = inhibition
21 | CCC(=O)C(CC(C)N(C)C)(c1ccccc1)c1ccccc1 (stereo not given) | inactive | –
22 | O=[N+]([O-])O | inactive | –
23 | CCOP(=S)(OCC)O/N=C(\C#N)c1ccccc1 | inactive | –
24 | Cc1cc(Cl)ccc1OCC(=O)O | inactive | –
25 | CNC | inactive | –
26 | CCCCCCCCCCCCCC[P+](CCCCCC)(CCCCCC)CCCCCC | inactive | –
27 | COS(=O)(=O)c1ccc(C)cc1 | – | -4.19% (inactive)
28 | CN(C)C(=O)Cl | inactive | –
29 | O=[N+]([O-])c1ccccc1 | inactive | –
30 | Clc1ccc(C(c2ccc(Cl)cc2)C(Cl)Cl)cc1 | – | 8.02% (inactive)
31 | CN1CC[C@]23c4c5ccc(O)c4O[C@H]2[C@@H](O)CC[C@H]3[C@H]1C5 | – | -4% (inactive)
32 | [CH3][Sn]([Cl])([Cl])[Cl] | inactive | –
33 | CNC(=O)CSP(=S)(OC)OC | inactive | –
34 | CCOP(=S)(OCC)SCCSCC | inactive | –
35 | CCNc1nc(NCC)nc(SC)n1 | – | -11.5% (inactive)
36 | CC(C)CCCCCOC(=O)c1ccccc1C(=O)OCCCCCC(C)C | – | 0.906% (inactive)
37 | CCCCC(CC)CO[N+](=O)[O-] (stereo not given) | – | -7.56% (inactive)
38 | CC(C)(C)C(=O)Cl | – | -11% (inactive)
39 | OCCN(CCO)CCO | inactive | –
40 | C=C(C)[C@@H]1CC=C(C=O)CC1 | – | -17% (inactive)
